The text below walks through data of PubChem BioAssay.

Active and inactive are the calls of the source. Unless noted, how the calls were made is not given here.

Assay [1] has as its system Wnt5a (protein binding on small-molecule microarray). As to the kind of experiment: Wnt5a binders on small-molecule microarray, primary screen, biophysical, 635/667 nm fluorescence (AID 1142).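 Further: fluorescence read at 667 nm with signal to noise per printed feature.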 As to conditions: 635 nm fluorescence, higher = more signal.
Assay [2] can be described thus: cell viability in Huh7 cells, primary screen, cytotoxicity control for HCV replication inhibitor project, CellTiter-Glo luminescence, basal, 48 h (AID 1143).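 Further: Huh7 hepatoma cells carrying a hepatitis C replication reporter with no stimulus; test concentration not given here.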 As to conditions: Huh7 HCV replicon, higher = more signal, called active from +8 up or from −8 down. In general terms: ATP-based viability assays read luminescence as a measure of living cells.
A short description of assay [3]: P. aeruginosa biofilm formation inhibitors, primary screen, PAO1 strain, BacTiter-Glo luminescence, LB-PBS (AID 1144). As to conditions: 12 h, higher = more signal.
Assay [4] can be described thus: CREB reporter modulators without forskolin, primary screen, cell-based, PC12, CRE-LacZ reporter, unstimulated (AID 1145). As to conditions: no forskolin, luminescence, 4.5 h, higher = more signal, called active from +8 up or from −8 down.
A short description of assay [5]: CREB reporter modulators under forskolin, primary screen, cell-based, PC12, CRE-LacZ reporter, forskolin-stimulated (AID 1146).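 Further: PC12 cells with 6xCRE LacZ reporter stimulated by forskolin 10 µM; beta-galactosidase reporter signal reflecting CREB driven transcription.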 As to conditions: luminescence, 4.5 h, higher = more signal, called active from +8 up or from −8 down.
Assay [6] deals with Streptavidin (Streptomyces avidinii) (UniProt P22629). Briefly: streptavidin binders on small-molecule microarray, primary screen, artefact control for SMM compound annotation, biophysical, 635/667 nm fluorescence (AID 1147).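 Further: signal reflects streptavidin binding to arrayed compounds as a control protein.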 The settings on record: streptavidin binding, higher = more signal.
Assay [7] is described as follows: small-molecule binders of probe aInhba, primary screen, biochemical, small-molecule microarray, 635/667 nm fluorescence (AID 1148).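 Further: score merges 667nm spot fluorescence with signal-to-noise for antibody binding to printed compounds.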 As to conditions: higher = more signal.
Assay [8] deals with Torsin-1A (Homo sapiens) (UniProt O14656). As to the kind of experiment: torsin A binders from cell lysate, primary screen, small-molecule microarray, wild-type, 635/667 nm (AID 1149). As to conditions: COS7 hTOR1A-WT lysate, 635 nm fluorescence, higher = more signal.
Assay [9] has the same target. As to the kind of experiment: small-molecule binders of mutant TOR1A in lysate, primary screen, cell lysate, small-molecule microarray, COS7 lysate, 635/667 nm fluorescence (AID 1150).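 Further: score pools 667 nm emission and signal to noise measuring lysate protein binding.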 As to conditions: COS7 hTOR1A mutant lysate, 635 nm fluorescence, higher = more signal.
Assay [10] deals with Sonic hedgehog protein (Shh). Briefly: small-molecule binders of Shh protein, primary screen, biochemical, small-molecule microarray, 635/667 nm fluorescence (AID 1151).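 Further: Shh protein binding to compounds spotted on small-molecule microarray slides; score combines spot fluorescence intensity with signal-to-noise across triplicate slides.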 As to conditions: small-molecule microarray binding, 635 nm fluorescence; higher = more signal.
A short description of assay [11]: E. coli DRC41 culture turbidity changes, primary screen, E. coli filamentation inducer project, strain DRC41, OD650, 48 h (AID 1152).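 Further: E. coli MC1000 strain DRC41 lacking acrAB efflux pump and sulA.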 As to conditions: E. coli DRC41 (acrAB sulA), higher = more signal, called active from +8 up or from −8 down.
The nature of assay [12]: small-molecule binders of probe aLefty1, primary screen, biochemical, small-molecule microarray, 635/667 nm fluorescence (AID 1153).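 Further: score merges spot fluorescence with signal-to-noise ratio from the scanned slide images.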 As to conditions: higher = more signal.
A short description of assay [13]: PSAC antagonists in infected red cells, primary screen, cell-based, P. falciparum Indochina, OD700, 1 h (AID 1154). The settings on record: P. falciparum Indochina infected RBC osmotic lysis, higher = more signal, called active from +8 up or from −8 down.
Assay [14] in a line: PSAC antagonists in infected red cells, primary screen, cell-based, P. falciparum Indochina, OD700, 2 h (AID 1155).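 Further: lysis reports solute entry through the parasite surface anion channel PSAC; channel blockers reduce lysis of infected cells.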 The settings on record: P. falciparum Indochina infected erythrocytes, osmotic lysis OD700; higher = more signal, called active from +8 up or from −8 down.
A short description of assay [15]: osmotic lysis modulators in infected erythrocytes, primary screen, PSAC antagonist project, cell-based, P. falciparum Indochina, OD700, 3 h (AID 1156). As to conditions: higher = more signal, called active from +8 up or from −8 down.
Assay [16] is described as follows: PSAC antagonists in infected red cells, primary screen, cell-based, P. falciparum Indochina, OD700, 18 h (AID 1157). The settings on record: P. falciparum Indochina infected erythrocytes, osmotic lysis OD700, 18 h; higher = more signal, called active from +8 up or from −8 down.
Assay [17] in a line: modulators of S6 phosphorylation in cells, primary screen, cell-based, A549, cytoblot, luminescence, serum-stimulated (AID 1158).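 Further: serum-stimulated A549 lung adenocarcinoma cells; signal is phosphorylated S6 detected by cytoblot immunostaining with HRP secondary.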 As to conditions: A549 phospho-S6 cytoblot, 5 h, higher = more signal.
Assay [18] concerns the target NADPH oxidase 2 (Homo sapiens) (UniProt P04839). As to the kind of experiment: NOX2-dependent H2O2 signal modulators, primary screen, NOX inhibitor project, cell-based, HEK293-NOX2, PMA-stimulated, Amplex Red fluorescence (AID 1159). Further: test concentration not given here. As to conditions: 45 min, higher = more signal, called active from +8 up or from −8 down.
For assay [19], the target named is NADPH oxidase 4 (Homo sapiens) (UniProt Q9NPH5). Briefly: NOX4-dependent H2O2 signal modulators, primary screen, NOX inhibitor project, cell-based, HEK293-NOX4, tetracycline-induced, Amplex Red fluorescence (AID 1160). As to conditions: 45 min, higher = more signal, called active from +8 up or from −8 down.
Assay [20] deals with NADPH oxidase 5 (Homo sapiens) (UniProt Q96PH1). Briefly: NOX5-dependent H2O2 signal modulators, primary screen, NOX inhibitor project, cell-based, HEK293-NOX5, Amplex Red fluorescence (AID 1161). As to conditions: HEK293-NOX5, ionomycin, 45 min, higher = more signal.
Sequence of NADPH oxidase 5 (Homo sapiens) (Q96PH1 whole entry, looked up): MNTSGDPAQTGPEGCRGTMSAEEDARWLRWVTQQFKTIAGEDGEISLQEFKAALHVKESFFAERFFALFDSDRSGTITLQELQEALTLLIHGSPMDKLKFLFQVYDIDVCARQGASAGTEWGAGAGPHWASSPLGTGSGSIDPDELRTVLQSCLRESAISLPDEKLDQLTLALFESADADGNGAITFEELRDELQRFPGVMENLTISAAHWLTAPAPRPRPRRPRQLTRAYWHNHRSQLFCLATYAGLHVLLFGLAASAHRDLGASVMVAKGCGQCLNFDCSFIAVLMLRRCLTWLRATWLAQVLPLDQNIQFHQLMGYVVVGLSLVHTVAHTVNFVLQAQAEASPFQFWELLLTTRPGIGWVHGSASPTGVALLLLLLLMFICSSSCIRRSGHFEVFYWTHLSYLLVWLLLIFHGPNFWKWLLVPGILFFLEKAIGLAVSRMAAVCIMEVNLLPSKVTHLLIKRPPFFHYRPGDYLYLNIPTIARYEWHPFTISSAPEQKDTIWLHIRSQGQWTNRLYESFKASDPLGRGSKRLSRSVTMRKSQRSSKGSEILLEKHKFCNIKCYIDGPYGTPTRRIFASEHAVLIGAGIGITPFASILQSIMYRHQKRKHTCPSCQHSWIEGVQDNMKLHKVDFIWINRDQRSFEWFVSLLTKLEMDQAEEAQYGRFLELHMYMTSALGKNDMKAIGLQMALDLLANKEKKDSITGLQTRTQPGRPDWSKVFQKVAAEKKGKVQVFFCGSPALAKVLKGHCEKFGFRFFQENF

Sequence of NADPH oxidase 4 (Homo sapiens) (Q9NPH5 whole entry, looked up): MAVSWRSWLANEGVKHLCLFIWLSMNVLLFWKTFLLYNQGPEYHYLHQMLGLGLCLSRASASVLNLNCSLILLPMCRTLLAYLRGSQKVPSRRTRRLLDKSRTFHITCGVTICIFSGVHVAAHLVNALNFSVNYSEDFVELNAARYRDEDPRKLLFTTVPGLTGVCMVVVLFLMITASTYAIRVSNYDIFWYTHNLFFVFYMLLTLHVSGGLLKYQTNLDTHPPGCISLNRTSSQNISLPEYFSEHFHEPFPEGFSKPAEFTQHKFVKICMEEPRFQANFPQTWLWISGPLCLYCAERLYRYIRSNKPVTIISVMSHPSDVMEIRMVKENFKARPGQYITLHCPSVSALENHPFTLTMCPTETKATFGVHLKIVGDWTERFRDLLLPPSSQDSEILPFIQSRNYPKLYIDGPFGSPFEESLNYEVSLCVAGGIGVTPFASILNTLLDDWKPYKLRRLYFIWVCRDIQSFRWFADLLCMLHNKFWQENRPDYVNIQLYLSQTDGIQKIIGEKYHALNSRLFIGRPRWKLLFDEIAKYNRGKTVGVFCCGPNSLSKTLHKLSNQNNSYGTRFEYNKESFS
Sequence of Streptavidin (Streptomyces avidinii) (P22629 whole entry, looked up): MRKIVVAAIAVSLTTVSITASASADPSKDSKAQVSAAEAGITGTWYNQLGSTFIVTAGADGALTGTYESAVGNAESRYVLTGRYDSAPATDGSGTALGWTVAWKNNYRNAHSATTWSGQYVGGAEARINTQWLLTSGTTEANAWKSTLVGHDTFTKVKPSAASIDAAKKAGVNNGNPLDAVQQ
Sequence of Torsin-1A (Homo sapiens) (O14656 whole entry, looked up): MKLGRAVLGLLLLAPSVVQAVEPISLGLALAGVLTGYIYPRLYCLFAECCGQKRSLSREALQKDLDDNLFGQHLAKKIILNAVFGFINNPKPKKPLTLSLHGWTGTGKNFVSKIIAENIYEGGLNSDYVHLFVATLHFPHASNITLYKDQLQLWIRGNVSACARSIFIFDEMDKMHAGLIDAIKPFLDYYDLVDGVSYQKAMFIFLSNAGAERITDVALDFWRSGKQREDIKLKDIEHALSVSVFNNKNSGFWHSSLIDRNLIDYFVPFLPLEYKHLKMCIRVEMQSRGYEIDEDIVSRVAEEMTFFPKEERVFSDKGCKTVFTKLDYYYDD
Sequence of NADPH oxidase 2 (Homo sapiens) (P04839 whole entry, looked up): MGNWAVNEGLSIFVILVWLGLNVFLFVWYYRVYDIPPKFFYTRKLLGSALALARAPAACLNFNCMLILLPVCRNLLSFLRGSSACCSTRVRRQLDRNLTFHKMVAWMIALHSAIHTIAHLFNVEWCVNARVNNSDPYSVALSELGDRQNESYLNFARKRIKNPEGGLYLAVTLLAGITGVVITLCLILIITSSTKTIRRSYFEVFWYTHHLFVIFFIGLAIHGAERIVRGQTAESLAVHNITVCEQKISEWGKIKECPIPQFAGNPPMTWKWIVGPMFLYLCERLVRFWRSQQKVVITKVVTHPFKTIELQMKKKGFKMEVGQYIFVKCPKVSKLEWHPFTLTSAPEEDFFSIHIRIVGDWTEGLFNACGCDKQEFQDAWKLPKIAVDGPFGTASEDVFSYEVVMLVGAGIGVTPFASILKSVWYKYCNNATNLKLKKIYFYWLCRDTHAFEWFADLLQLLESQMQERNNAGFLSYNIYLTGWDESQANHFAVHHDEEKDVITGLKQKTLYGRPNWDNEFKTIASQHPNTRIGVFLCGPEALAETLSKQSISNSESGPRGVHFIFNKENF

On to `C[C@@H]1C=CCC(=O)OC[C@H](C)C(=O)N2CCC[C@H]2C(=O)OC1`, for which the composite z-score in [1] was 0.15; in assay [6], 0.245; in assay [7], -0.21; in the assay with Torsin-1A (Homo sapiens) [8] it was 3.08; with Torsin-1A (Homo sapiens) [9], 2.85; in assay [10], 2.33. In assay [12], this compound displayed a composite z-score of -0.384. In addition, the z-score is 0.111 (inactive) in assay [2]; -0.736 (inactive) in assay [3]; -0.264 (inactive) in [4]; -0.0697 (inactive) in [5]; 0.665 (inactive) in [11]; 0.29 (inactive) in assay [13]. Further, the z-score in [14] was 0.149 (inactive); in [15], 1.11 (inactive); in assay [16], 0.097 (inactive); in assay [17], -0.39; in assay [18], -0.49 (inactive); in [19] it was 0.445 (inactive). In assay [20], this compound had a z-score of -0.764.
On to `O[C@@H](Cc1ccccc1)[C@H]1C2C=CCCC(c3ccccc3)=C2CN1Cc1cccc(Cl)c1` (stereo not given in full), for which the composite z-score in assay [1] came to 0.0825; in assay [6], 0.26; in assay [7], 0.0355; with Torsin-1A (Homo sapiens) [8], 0.762; with Torsin-1A (Homo sapiens) [9] it was 0.144; in assay [10], 0.733. For the same compound, in assay [12], the composite z-score was -0.104. In addition, the z-score in assay [2] is -1.31 (inactive); in assay [3], -0.577 (inactive); in assay [4] it was 2.58 (inactive); in assay [5], 1.44 (inactive); in assay [11], 3.28 (inactive); in assay [13] it was 4.33 (inactive). For the same compound, the z-score in assay [14] was 0.669 (inactive); in [15] it was 1.16 (inactive); in [16] it was 0.476 (inactive); in assay [17], 0.459; in assay [18] it was -0.384 (inactive); in assay [19], -0.868 (inactive). In [20], this compound displayed a z-score of -0.41.
As for `C#CCCCON=C1C[C@@H](O)[C@@H](O)[C@@H]2[C@@H]3C(=O)N(CCC(=O)OCC)C(=O)[C@@H]3CC[C@@H]12`, the composite z-score in assay [1] is 0.109; in [6], 0.842; in assay [7] it was 0.027; with Torsin-1A (Homo sapiens) [8], -0.343; in the assay with Torsin-1A (Homo sapiens) [9], 0.612; in assay [10], -0.948. This compound gave a composite z-score in assay [12] of 0.309. For the same compound, the z-score in [2] is 0.402 (inactive); in [3], -0.262 (inactive); in assay [4], 1.15 (inactive); in [5] it was -0.0962 (inactive); in [11] it was 0.425 (inactive); in assay [13], 16.5 (active). The z-score was 1.47 (inactive) in [14]; 0.146 (inactive) in [15]; 0.404 (inactive) in assay [16]; 0.194 in assay [17]; -9.69 (active) in assay [18]; 0.556 (inactive) in assay [19]. In assay [20], this compound came in with a z-score of 0.618.
For the compound `CCOC(=O)[C@H](CC(C)C)NC(=O)CCC1CC(OC(=O)NCCc2ccc(F)cc2)CC2(CCCC(COC(=O)NCc3ccccc3)O2)O1` (stereo not given in full), the composite z-score in assay [1] is 0.371; in [6], 0.255; in [7] it was -0.226; in the assay with Torsin-1A (Homo sapiens) [8] it was 1.47; with Torsin-1A (Homo sapiens) [9], 0.154; in assay [10], 1.86. Moreover, in assay [12], the composite z-score was 0.0536. Further, the z-score in [2] was -4.31 (inactive); in assay [3] it was -0.568 (inactive); in [4] it was 0.199 (inactive); in assay [5], 0.659 (inactive); in assay [11], -1.06 (inactive); in assay [13], 3.44 (inactive). Also, the z-score in [14] is -1.22 (inactive); in [15], 1.39 (inactive); in assay [16] it was -1.42 (inactive); in assay [17], 1.78; in assay [18], -0.945 (inactive); in assay [19], -0.797 (inactive). Also, the z-score in assay [20] is -2.24.
